Reference: PubChem BioAssay (NCI)
About 83,000 compounds went through this panel and 20% of them were active in at least one assay; those are over-represented in the sample as a whole.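 A percent growth of 40 corresponds to 60% growth inhibition; 0 means no net growth; -100 means all cells died. Active threshold: below 10.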 A number with no mark means an inactive call. The source made the active and inactive calls.

Assays:
Test in all cases: NCI-60 one-dose screen, 48 h (100 = growth as untreated, 0 = no growth, -100 = all killed)
SR leukemia = conditions: 10 µM unless noted
RPMI-8226 leukemia = conditions: 10 µM unless noted
OVCAR-8 ovarian = conditions: 10 µM unless noted
OVCAR-5 ovarian = conditions: 10 µM unless noted
OVCAR-4 ovarian = conditions: 10 µM unless noted
SK-OV-3 ovarian = conditions: 10 µM unless noted
IGROV1 ovarian = conditions: 10 µM unless noted
OVCAR-3 ovarian = conditions: 10 µM unless noted
NCI/ADR-RES ovarian = conditions: 10 µM unless noted
T-47D breast = conditions: 10 µM unless noted
BT-549 breast = conditions: 10 µM unless noted
MDA-MB-435 melanoma = conditions: 10 µM unless noted
MCF7 breast = conditions: 10 µM unless noted
HCT-116 colon = conditions: 10 µM unless noted
HCC-2998 colon = conditions: 10 µM
KM12 colon = conditions: 10 µM unless noted
SW-620 colon = conditions: 10 µM unless noted
HS 578T breast = conditions: 10 µM

SMILES | growth (SR leukemia) | growth (RPMI-8226 leukemia) | growth (OVCAR-8 ovarian) | growth (OVCAR-5 ovarian) | growth (OVCAR-4 ovarian) | growth (SK-OV-3 ovarian) | growth (IGROV1 ovarian) | growth (OVCAR-3 ovarian) | growth (NCI/ADR-RES ovarian) | growth (T-47D breast) | growth (BT-549 breast) | growth (MDA-MB-435 melanoma) | growth (MCF7 breast) | growth (HCT-116 colon) | growth (HCC-2998 colon) | growth (KM12 colon) | growth (SW-620 colon) | growth (HS 578T breast)
Cc1ncc(-c2ccnc(Nc3ccc(S(C)(=O)=O)cc3)n2)n1C(C)C | -18.3% (active) | -0.427% (active) | 6.22% (active) | -0.123% (active) | 3.33% (active) | 11.6% | -10.8% (active) | 8.42% (active) | 1.79% (active) | -12.3% (active) | -11.4% (active) | -45.2% (active) | 2.6% (active) | -0.0408% (active) | -15.6% (active) | -68.7% (active) |  | 
N[C@@H]1CCCN(c2c(/C=C3\SC(=O)NC3=O)cccc2-c2ccccc2)C1 | 22.1% | 13% | 61.1% | 64.4% | 11.4% | 63.6% | 66.7% | 54.2% |  | 25.7% | 0.186% (active) | 56.7% | 45.3% | 50.6% | 74.8% | 60.3% |  | 
C[C@@H]1COCCN1c1cc(C2([S@](C)(=N)=O)CC2)nc(-c2ccnc3[nH]ccc23)n1 | 7.14% (active) | 32.4% | 30.7% | 34.5% | 30.3% | 4.16% (active) | 17.7% | 31.7% | 80.4% | 21.4% | 27.2% | 31% | 14.4% | 35.5% |  | 21.4% |  | 
COc1cccc(Nc2ncnn3ccc(CN4CC[C@@H](N)[C@H](O)C4)c23)c1 | 20.1% | 65.7% | 27.5% | 25.5% | 61% | -41.4% (active) | -19% (active) | 44.1% |  | -1.78% (active) | 48.3% | 75.6% | 58.8% | 21.9% | 77.1% | 14.1% | 88.4% | 
Cc1ccccc1Nc1nc2nonc2nc1Nc1cccc(C)c1C | 66.8% | 24.4% | 54.3% | 98.9% | 30.3% | 56.6% | 74% | 35.8% |  | 16.2% | 51.7% | 55.7% | 43.3% | 43% | 67.5% | 53.8% | 77% | 
CCc1cc2c(c3ccc(C(=O)CBr)cc13)CCCC2 | 91.7% | 113% | 105% | 91.1% | 110% |  | 99.1% | 102% | 93.5% | 71.2% | 80.3% | 107% | 93.1% | 102% | 103% | 103% | 111% | 98.8%
C=CCCCOC1[C@H](OCc2ccccc2)C(OCc2ccccc2)C(OC)O[C@@H]1CNC(=O)c1cccc(I)c1 (stereo not given in full) | 26.7% | 8.34% (active) | 51.8% | 69% | 22.6% |  | 43.2% | 50.1% | 25.9% | 33.4% | 57.5% | 44.7% | 20.4% | 19.8% | 86.7% | 38.5% | 32.6% | 79.7%
COc1cc2c(cc1OCCCCCN1CCN(c3ncnc4ccccc34)CC1)N=CC1CCCN1C2=O (stereo not given) | 0.841% (active) | -35.6% (active) | 1.28% (active) | 23.8% | -3.06% (active) | 19.5% | -38.4% (active) | 1.46% (active) | 12.8% | 10.6% |  | -72.1% (active) | 12.1% | 4.44% (active) |  | -16.1% (active) |  | 
COc1cc2ncnc(Nc3ccc(F)c(Cl)c3)c2cc1NC(=O)/C=C/CN1CCCCC1 | -14.5% (active) | -31.2% (active) | -38.2% (active) | -22% (active) | -57.5% (active) | -93.5% (active) | -47.7% (active) | -83.2% (active) |  | -63% (active) | -32.4% (active) | -95.3% (active) | -53.7% (active) | -78.5% (active) | -88% (active) | -83.8% (active) | -78.4% (active) | 
COc1ccc(/C(C)=C(\c2ccc(Cl)cc2)c2ccc(OCCN3CCCCCC3)cc2)cc1 | 1.94% (active) | 51.2% | 69.1% | 74.3% | 56.4% | 55.7% | 67.1% | 58.2% | 82.8% | 39.6% | 63.5% | 65.9% | 36.5% | 38.3% | 82.1% | 31.2% |  | 
C=CCN1C(=O)c2cccc3c(-c4ccc5c(c4)ncn5C4CCCCC4)ccc(c23)C1=O | 39.8% | 29.5% | 49.5% | 75.3% | 32.3% | 73.4% | 67.1% | 62.4% |  | 11.2% | 17% | 39.4% | 37.6% | 32% | 75.2% | 49.4% | 86.3% | 
CC1(O)CCC2CC3OC3(C)CCC3OC3(C)C(O)CC1C2(C)C (stereo not given) | 104% | 84.4% | 87.3% | 120% | 91.1% | 109% | 70% | 118% |  | 116% |  | 113% | 105% | 121% |  | 112% | 99.2% | 
COCC(=O)NC/C=C/c1ccc2ncnc(Nc3ccc(Oc4ccc(C)nc4)c(C)c3)c2c1 | 22.5% | 50.6% | 38.5% | 21.6% | 40.1% | -18.6% (active) | -8.37% (active) | 63.3% |  | -0.662% (active) | 62% | 32.9% | 49.1% | 29.3% | 36.6% | 28.8% | 47.9% | 
C[C@@H](C[C@H](CCO)c1cc(C(F)(F)F)cc(C(F)(F)F)c1)c1ccc2ccccc2c1 | 30.6% | 79.3% | 102% | 106% | 94.6% | 98.3% | 75.3% | 81% |  | 55.2% | 102% | 38.8% | 78.9% | 67.6% | 86.1% | 71.3% | 88.7% | 
CCCCCC(=O)OCc1ccc(Cl)c(Cl)c1 | 97.5% | 104% | 103% | 108% | 105% |  | 106% | 106% | 102% | 105% | 109% | 109% | 93.9% | 101% | 94.8% | 103% | 109% | 103%
O=C(c1ccc(/C=C/c2n[nH]c3ccccc23)cc1)N1CCNCC1 | 5.24% (active) | 48.9% | 58.8% | 14.4% | 54.8% | 48.5% | 33.5% | 66.8% |  | 84.1% | 22.6% | 38.7% | 24% | 17.7% | 66.3% | 8.09% (active) | 11.7% | 
COc1ccc(C2CC(=O)c3c(O)c(OC)c(OC)c(OC)c3O2)cc1O (stereo not given) | 22.7% | 34.3% | 26.8% | 81.1% | 47.9% |  | 48.2% | -5.96% (active) | 3.97% (active) | 65.9% | 64.6% | -46.9% (active) | 24.8% | 7.57% (active) | 12.7% |  | 20.2% | 14.8%
Clc1ccc(/C=C/c2cc(N3CCOCC3)c3cc(Cl)c(Cl)cc3n2)cc1 | 59.4% | -40.9% (active) | 100% | 105% | 101% | 105% | 94.3% |  | 90.2% | 91.3% | -20.4% (active) | 91% | 91.7% | 98.3% |  | 63.5% | 111% | 
C#Cc1cccc(Nc2ncnc3cc(OC)c(OCCCCCCC(=O)NO)cc23)c1 | 1.46% (active) | -14.9% (active) | -21.5% (active) | -8.42% (active) | 6.28% (active) | -58.2% (active) | -41.3% (active) | -19.9% (active) | 14.4% | -24.4% (active) | -7.81% (active) | -28.1% (active) | 8.28% (active) | -27.4% (active) | -53.5% (active) | 5.62% (active) |  | 
